Values joined by “and” are separate entries in the source; they are usually repeats but may differ in a detail not shown here. Equal values may be shown once. The whole screen tested about 5,500 compounds, of which about 2,000 (36%) were called active. Inconclusive results (about 18%) are left out. Cut-off read from the data, not from the text of the source: active = normalized growth mostly below about 0.91 (no sharp cut-off); inconclusive = no clear call, values can overlap the other calls; inactive = mostly above about 0.92. This is one part of the list.
Experiment: chemical genetic growth profiling, strain panel (AID 1159580);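 note: tested at 20 µM; growth read once vehicle control cultures reached saturation at 30 °C; 1 = growth at the plate median or of vehicle wells; lower values mean less growth of the strain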
Conditions: S. cerevisiae deletion strains, growth OD

Measured: normalized growth

CC(C)=CC1C(CO)C1(C)C (centres undefined)
inactive: locus YAL021C, strain ccr4, stronger effect = lower value 1.01 | locus YAL026C, strain drs2, stronger effect = lower value 1.03 | locus YAL030W, strain snc1, stronger effect = lower value 1.02 | locus YBL061C, strain skt5, stronger effect = lower value 1.02 | locus YBR009C, strain hhf1, stronger effect = lower value 1.03 | locus YBR021W, strain FUR4, stronger effect = lower value 1.02 | locus YBR023C, strain chs3, stronger effect = lower value 1.02 | locus YBR171W, strain sec66, stronger effect = lower value 1.03 | locus YBR229C, strain ROT2, stronger effect = lower value 1.02 | locus YBR231C, strain swc5, stronger effect = lower value 1.02 | locus YBR279W, strain paf1, stronger effect = lower value 1.02 | locus YCL011C, strain gbp2, stronger effect = lower value 1.02 | locus YCL016C, strain dcc1, stronger effect = lower value 1.02 | locus YCL029C, strain bik1, stronger effect = lower value 0.994 | locus YCL061C, strain MRC1, stronger effect = lower value 1.01 | locus YCL069W, strain vba3, stronger effect = lower value 1.01 | locus YCR088W, strain abp1, stronger effect = lower value 1.02 | locus YDL005C, strain med2, stronger effect = lower value 1.03 | locus YDL035C, strain GPR1, stronger effect = lower value 1.03 | locus YDL040C, strain nat1, stronger effect = lower value 1.02 | locus YDL074C, strain BRE1, stronger effect = lower value 1.03 | locus YDL101C, strain DUN1, stronger effect = lower value 1.03 | locus YDL185W, strain tfp1, stronger effect = lower value 0.999 | locus YDL192W, strain arf1, stronger effect = lower value 1.01 | locus YDR001C, strain nth1, stronger effect = lower value 1.01 | locus YDR069C, strain doa4, stronger effect = lower value 1.04 | locus YDR101C, strain arx1, stronger effect = lower value 1 | locus YDR137W, strain rgp1, stronger effect = lower value 1.04 | locus YDR159W, strain sac3, stronger effect = lower value 1.03 | locus YDR162C, strain NBP2, stronger effect = lower value 1.03 | locus YDR195W, strain ref2 0.992 | locus YDR297W, strain sur2, stronger effect = lower value 1.03 | locus YDR318W, strain mcm21, stronger effect = lower value 0.995 | locus YDR334W, strain swr1, stronger effect = lower value 1.02 | locus YDR335W, strain msn5, stronger effect = lower value 1.02 | locus YDR388W, stronger effect = lower value 0.999 | locus YDR392W, strain spt3, stronger effect = lower value 0.981 | locus YDR502C, strain sam2, stronger effect = lower value 0.994 | locus YEL003W, strain gim4, stronger effect = lower value 1.02 | locus YEL037C, strain rad23, stronger effect = lower value 1.02 | locus YEL061C, strain CIN8 (second series), stronger effect = lower value 1.01 | locus YEL061C, strain CIN8, stronger effect = lower value 1.01 | locus YER015W, strain faa2, stronger effect = lower value 1.02 | locus YER016W, strain bim1, stronger effect = lower value 1.02 | locus YER110C, stronger effect = lower value 1.01 | locus YER111C, strain swi4, stronger effect = lower value 1.02 | locus YER155C, strain BEM2 (second series), stronger effect = lower value 1.04 | locus YER155C, strain BEM2, stronger effect = lower value 1.01 | locus YER167W, strain BCK2, stronger effect = lower value 1.02 | locus YFR010W, strain ubp6, stronger effect = lower value 1.03 | locus YGL078C, strain dbp3, stronger effect = lower value 1 | locus YGL086W, strain mad1, stronger effect = lower value 1.01 | locus YGL167C, strain pmr1, stronger effect = lower value 1.02 | locus YGL173C, strain kem1, stronger effect = lower value 1.02 | locus YGL227W, strain vid30, stronger effect = lower value 1.02 | locus YGL240W, strain doc1, stronger effect = lower value 1.04 | locus YGL248W, strain PDE1, stronger effect = lower value 1.03 | locus YGL253W, strain hxk2, stronger effect = lower value 1.02 | locus YGR078C, strain PAC10, stronger effect = lower value 1.04 | locus YGR135W, strain pre9, stronger effect = lower value 1.01 | locus YGR252W, strain gcn5, stronger effect = lower value 0.989 | locus YHR013C, strain ard1, stronger effect = lower value 1.04 | locus YHR027C, strain rpn1, stronger effect = lower value 1.02 | locus YHR030C, strain SLT2, stronger effect = lower value 1.02 and 0.985 | locus YHR079C, strain IRE1 (second series), stronger effect = lower value 1.01 | locus YHR079C, strain IRE1, stronger effect = lower value 0.994 | locus YHR094C, strain hxt1, stronger effect = lower value 0.984 | locus YHR129C, strain ARP1, stronger effect = lower value 1.02 | locus YHR142W, strain chs7, stronger effect = lower value 1.01 | locus YHR200W, strain rpn10, stronger effect = lower value 1 | locus YIL066C, strain RNR3, stronger effect = lower value 1.04 | locus YIL073C, strain SPO22, stronger effect = lower value 1.02 | locus YIL125W, strain kgd1, stronger effect = lower value 1.01 | locus YIR030C, strain dcg1, stronger effect = lower value 1 | locus YJL092W, strain hpr5, stronger effect = lower value 1.01 | locus YJL095W, strain BCK1 (second series), stronger effect = lower value 1.02 | locus YJL095W, strain BCK1, stronger effect = lower value 1.04 and 0.986 | locus YJL115W, strain asf1, stronger effect = lower value 1.02 | locus YJL129C, strain trk1, stronger effect = lower value 1.02 | locus YJL134W, strain LCB3, stronger effect = lower value 1.02 | locus YJL154C, strain vps35, stronger effect = lower value 1 | locus YJL164C, strain tpk1, stronger effect = lower value 1.02 | locus YJL166W, strain qcr8, stronger effect = lower value 1.02 | locus YJL168C, strain set2, stronger effect = lower value 0.997 | locus YJL187C, strain SWE1 (second series), stronger effect = lower value 1.04 | locus YJL187C, strain SWE1, stronger effect = lower value 1.02 | locus YJR043C, strain POL32, stronger effect = lower value 1.04 | locus YJR066W, strain TOR1, stronger effect = lower value 0.957 | locus YKL009W, strain mrt4, stronger effect = lower value 1 | locus YKL068W, stronger effect = lower value 1.01 | locus YKL085W, strain MDH1 (second series), stronger effect = lower value 0.998 | locus YKL085W, strain MDH1, stronger effect = lower value 0.998 | locus YKL160W, strain elf1, stronger effect = lower value 1.01 | locus YKL190W, strain CNB1, stronger effect = lower value 1.02 | locus YKR001C, strain vps1, stronger effect = lower value 1.01 | locus YKR026C, strain gcn3, stronger effect = lower value 0.994 | locus YKR091W, strain srl3, stronger effect = lower value 1.02 | locus YLL001W, strain dnm1, stronger effect = lower value 1.03 | locus YLL026W, stronger effect = lower value 1.02 | locus YLL041C, strain sdh2, stronger effect = lower value 1.01 | locus YLR027C, strain aat2, stronger effect = lower value 1.02 | locus YLR039C, strain RIC1, stronger effect = lower value 1.07 | locus YLR058C, strain SHM2, stronger effect = lower value 1.02 | locus YLR102C, strain apc9, stronger effect = lower value 0.989 | locus YLR113W, strain HOG1, stronger effect = lower value 0.976 | locus YLR221C, strain rsa3, stronger effect = lower value 1.02 | locus YLR258W, strain gsy2, stronger effect = lower value 1.03 | locus YLR262C, strain YPT6 (second series), stronger effect = lower value 1.02 | locus YLR262C, strain YPT6, stronger effect = lower value 1.07 | locus YLR268W, strain sec22, stronger effect = lower value 0.999 | locus YLR320W, strain mms22, stronger effect = lower value 1.04 | locus YLR330W, strain CHS5, stronger effect = lower value 1.02 | locus YLR342W, strain FKS1 (second series), stronger effect = lower value 1.02 | locus YLR342W, strain FKS1, stronger effect = lower value 1.03 | locus YLR357W, strain rsc2, stronger effect = lower value 1.04 | locus YLR370C, strain arc18, stronger effect = lower value 1.01 | locus YLR371W, strain rom2, stronger effect = lower value 1 | locus YLR384C, strain iki3, stronger effect = lower value 0.999 | locus YLR418C, strain cdc73, stronger effect = lower value 0.99 | locus YML016C, strain PPZ1, stronger effect = lower value 1.02 | locus YML032C, strain rad52, stronger effect = lower value 0.997 | locus YML120C, strain ndi1, stronger effect = lower value 1.02 | locus YML124C, strain tub3, stronger effect = lower value 1.01 | locus YMR058W, strain fet3, stronger effect = lower value 1.01 | locus YMR078C, strain ctf18, stronger effect = lower value 0.99 | locus YMR125W, strain sto1, stronger effect = lower value 1.03 | locus YMR129W, stronger effect = lower value 1.01 | locus YMR205C, strain PFK2, stronger effect = lower value 1.04 | locus YMR223W, strain ubp8, stronger effect = lower value 1.01 | locus YMR231W, strain pep5, stronger effect = lower value 1.02 | locus YMR263W, strain SAP30, stronger effect = lower value 1.03 | locus YMR307W, strain GAS1, stronger effect = lower value 1.11 | locus YNL067W, strain RPL9B, stronger effect = lower value 1.04 | locus YNL071W, strain lat1, stronger effect = lower value 1.02 | locus YNL153C, strain GIM3, stronger effect = lower value 1.04 | locus YNL183C, strain NPR1, stronger effect = lower value 0.955 | locus YNL209W, strain ssb2, stronger effect = lower value 1.03 | locus YNL233W, strain BNI4, stronger effect = lower value 1.03 | locus YNL248C, strain rpa49, stronger effect = lower value 1.02 | locus YNL250W, strain rad50, stronger effect = lower value 0.994 | locus YNL271C, strain bni1, stronger effect = lower value 1 | locus YNL298W, strain CLA4, stronger effect = lower value 0.998 | locus YNL307C, strain MCK1, stronger effect = lower value 1.01 | locus YNL322C, strain KRE1 (second series), stronger effect = lower value 1.02 | locus YNR049C, strain mso1, stronger effect = lower value 1.03 | locus YNR052C, strain pop2, stronger effect = lower value 0.995 | locus YOL012C, strain htz1 0.795 | locus YOL147C, strain pex11, stronger effect = lower value 0.993 | locus YOR001W, strain rrp6, stronger effect = lower value 1.01 | locus YOR061W, strain CKA2, stronger effect = lower value 1.02 | locus YOR069W, strain VPS5, stronger effect = lower value 1.02 | locus YOR070C, strain gyp1, stronger effect = lower value 1.02 | locus YOR080W, strain dia2, stronger effect = lower value 1.02 | locus YOR083W, strain WHI5, stronger effect = lower value 1.01 | locus YOR106W, strain vam3, stronger effect = lower value 1.02 | locus YOR136W, strain idh2, stronger effect = lower value 0.991 | locus YOR144C, strain elg1, stronger effect = lower value 0.991 | locus YOR184W, strain ser1, stronger effect = lower value 1.01 | locus YOR231W, strain MKK1, stronger effect = lower value 0.978 | locus YOR265W, strain rbl2, stronger effect = lower value 1.02 | locus YOR270C, strain vph1, stronger effect = lower value 1.03 | locus YOR290C, strain snf2, stronger effect = lower value 0.991 | locus YOR316C, strain cot1, stronger effect = lower value 0.991 | locus YPL051W, strain arl3, stronger effect = lower value 1.01 | locus YPL078C, strain atp4, stronger effect = lower value 1.01 | locus YPL106C, strain sse1, stronger effect = lower value 1.01 | locus YPL240C, strain hsp82, stronger effect = lower value 1.03 | locus YPL241C, strain CIN2, stronger effect = lower value 1.02 | locus YPL256C, strain CLN2, stronger effect = lower value 0.97 | locus YPR119W, strain clb2, stronger effect = lower value 0.989 | locus YPR141C, strain kar3, stronger effect = lower value 1 | locus YPR163C, strain tif3, stronger effect = lower value 0.99 | locus YPR167C, strain met16, stronger effect = lower value 1.01 | strain wtn01, stronger effect = lower value 0.99

— PubChem BioAssay AID1159580 (chemical genetic matrix, 2015)
